An excerpt weighted towards active compounds, which were near 3.5% of everything screened.
TEAD-YAP inh: TEAD-YAP interaction inhibition; hit rate 1.4% among 640,000; inhibition, % at 9.12 µM; AID 1259422; HEK-TIYL cells, TEAD-Gal4/YAP UAS-luciferase luminescence; in the data active = inhibition above about 32%;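 also: 0% = median of test compound wells and 100% = reference inhibitor wells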
FBW7 activator: activators of human E3 ligase FBW7; hit rate 0.13% among 650,000; normalized activity (activation), % at 26.1 µM; Q969H0; AlphaScreen FBW7–phospho-cyclin E peptide binding, activator screen; in the data active = normalized activity above about 1.9%;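 also: purified mutant Fbw7 with reduced substrate affinity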
MITF primary: blocks human microphthalmia-associated transcription factor. AID 1259374. O75030. inhibition, % at 2.6 µM. AlphaScreen MITF homodimerization, bead proximity signal. hit rate 0.91% among 650,000; in the data active = inhibition above about 50%;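 also: 0% = vehicle wells with protein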
Target sequence (O75030 whole entry, looked up): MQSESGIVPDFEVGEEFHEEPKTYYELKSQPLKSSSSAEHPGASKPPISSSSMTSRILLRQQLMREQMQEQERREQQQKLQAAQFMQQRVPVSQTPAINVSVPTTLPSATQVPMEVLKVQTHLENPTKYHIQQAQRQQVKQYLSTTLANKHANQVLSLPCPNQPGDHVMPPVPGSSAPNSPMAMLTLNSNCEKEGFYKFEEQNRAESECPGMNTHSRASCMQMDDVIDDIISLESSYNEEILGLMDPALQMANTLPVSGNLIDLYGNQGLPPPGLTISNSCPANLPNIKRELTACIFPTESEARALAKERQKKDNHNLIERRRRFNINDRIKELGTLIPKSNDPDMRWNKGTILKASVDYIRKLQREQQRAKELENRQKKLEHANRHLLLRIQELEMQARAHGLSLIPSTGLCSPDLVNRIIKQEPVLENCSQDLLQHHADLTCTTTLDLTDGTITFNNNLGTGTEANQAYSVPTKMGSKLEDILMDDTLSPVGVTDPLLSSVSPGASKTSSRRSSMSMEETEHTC
GPR151 activ: activates the human receptor GPR151. Q8TDV0. PathHunter beta-arrestin GPR151 cells, luminescence. activation, % at 11.2 µM. hit rate 1% among 650,000; in the data active = activation above about 4.9%;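 also: 0% = median of compound wells and 100% = cells with positive control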
The depositor's hits bear a star.

SMILES | TEAD-YAP inh | FBW7 activator | MITF primary | GPR151 activ
CN=c1scc(C)n1/N=C/c1ccc(O)c(O)c1O | 18 | -1 | 13 | 0
O=C(Nc1ccc(-c2nc3ccc(C(=O)c4ccccc4)cc3[nH]2)cc1)c1cccc([N+](=O)[O-])c1 | -40 | 0 | 3 | 1
Cc1cc(C)c2sc(NC(=O)c3cc4ccccc4o3)nc2n1 | -46 | 0 | 8 | -2
COc1ccc(C(=O)N=c2sc3cc(F)ccc3n2C)c(OC)c1 | 55* | 0 | -1 | -1
O=C(N/N=C/c1ccc(O)cc1O)c1cc2ccccc2cc1O | 67* | -1 | 4 | -1
Cc1cc(-n2c(SCC(=O)NCc3ccccc3)nc3n[nH]c(C)c3c2=N)ccc1Cl | 0 | 1 | -1 | -1
CCOc1ccc2nc(NC(=O)C(C)(C)C)sc2c1 | 63* | 0 | 8 | 0
CC(C)C(=O)NC(c1ccccc1)c1ccc2cccnc2c1O (stereo not drawn) | 90* | -1 | 28 | -1
O=C(CCSCc1cccc(F)c1)NC1CCCCC1 | -42 | 0 | 1 | -2
Nc1ncnc(N(c2ccccc2)C2CCCCC2)c1[N+](=O)[O-] | -5 | 0 | 16 | 1
O=[N+]([O-])c1cc(S(=O)(=O)N/N=C/c2ccc(O)c(O)c2O)ccc1Cl | 2 | 0 | 55* | 0
CCN(CC)C(=O)N1c2ccccc2C=Cc2ccccc21 | 62* | 0 | -2 | 0
CCCn1cc(NC(=O)c2cnc(-c3ccccc3O)s2)cn1 | -18 | 0 | -10 | 0
Oc1ccc(/C=N/NC(=S)N2CCOCC2)cc1 | 50* | 0 | 13 | -3
COc1ccc(/C=C2\NC(=S)NC2=O)cc1C | -22 | 0 | -12 | 1
CN1CCN(c2ccc(-c3cccc(C=O)c3)cn2)CC1 | -30 | 0 | 9 | -5
COc1ccc(S(=O)(=O)Nc2cc(OC)c(Cl)cc2OC)cc1 | 64* | 1 | 14 | 1
CCS(=O)(=O)c1ncc(Cl)c(C(=O)Nc2cccc(Cl)c2)n1 | 95* | 0 | 6 | -2
O=C(NCc1ccccc1)C(=O)NCc1cccnc1 | -7 | 0 | 1 | 2
Cc1ccc(C)c(NC(=O)C2CC3c4ccccc4C2c2ccccc23)c1 (stereo not drawn) | 1 | 2.0* | 1 | -1
CCCNc1ccc2ncc(-c3cccc(O)c3)n2n1 | 0 | 0 | -15 | -1
COc1ccc(C2=C/C(=C/c3ccco3)C(=O)O2)cc1OC | -3 | 0 | 74* | -1
COC(=O)C1=C(C)NC2=C(C(=O)CC(c3cccs3)C2)C1c1cccs1 (stereo not drawn) | 4 | 0 | 3 | 0
CN(CCc1ccccn1)Cc1cccc(Br)c1 | -11 | 0 | 48 | 1
CC(C)[C@H]1CN(Cc2ccccc2F)CCN1C(=O)c1ccncc1 | -10 | 0 | -3 | 0
SMILES | TEAD-YAP inh | FBW7 activator | MITF primary | GPR151 activ
CCCCCCOc1ccc(C(=O)O)cc1 | 0 | 0 | -27 | -5
Cc1ccc(-c2cccc3cnc(Nc4ccc(C(=O)N5CCCC5)cc4)nc23)cn1 | 50* | 0 | 9 | -2
CCOc1ccc(C2Oc3c(Cl)cc(Cl)cc3C=C2[N+](=O)[O-])cc1OCC (stereo not drawn) | 64* | 0 | 24 | 0
CC1(C)CC(=O)c2cnc3c(-c4ccc(Cl)cc4)cnn3c2C1 | 57* | 0 | 0 | 0
CCCNC(=O)c1cccc(-c2ccc(N3CCN(C)CC3)cc2)n1 | -16 | 0 | -3 | 1
CC(=O)c1cccc(-c2nc(NCc3cccnc3)c3ncn(C(C)C)c3n2)c1 | 59* | 0 | 3 | 4
O=c1c(=NNc2ccccc2Cl)c(=O)c2ccccc12 | 58* | 0 | -1 | 1
COc1ccc(NS(=O)(=O)c2ccc(SC)cc2)cc1OC | 44* | 0 | -11 | 0
CCOC(=O)c1[nH]c(C)c(C(=O)c2ccc(Cl)cc2)c1C | 40* | 0 | 13 | 2
CCc1nc(-n2nc(C)cc2N)c2c3c(sc2n1)CCC3 | -4 | 0 | -4 | -2
COc1ccc(CCNc2cc(N3CCN(S(=O)(=O)N(C)C)CC3)ccc2[N+](=O)[O-])cc1OC | 39* | 0 | 5 | 2
c1ccc2cc(-c3cnn4c(NC5CCCNC5)ccnc34)ccc2c1 (stereo not drawn) | 65* | 0 | 0 | 0
COc1cc2oc(=O)cc(C)c2cc1C=O | 62* | 0 | 12 | -1
O=C(CCc1ccccc1)Nc1cc([N+](=O)[O-])ccc1F | 61* | -1 | 17 | 0
CCCCOc1ccc(C(=O)Nc2cc(C)ccn2)cc1 | 52* | 0 | 8 | -7
CCC(C)NC(=O)CSc1nc2ccsc2c(=O)n1CCN1CCCC1 (stereo not drawn) | 12 | 0 | 8 | 2
c1ccc2[nH]c(CNc3nc(Nc4ccncc4)nc4c3ncn4C3CCCCC3)nc2c1 | 64* | 0 | 15 | 0
Cc1ccc(N2C(=O)CC(Sc3nc(C)cc(C(F)(F)F)c3C#N)C2=O)cc1 (stereo not drawn) | -10 | 0 | 18 | -3
CC(=O)N1c2ccccc2NC2=C(C(=O)CCC2)C1c1cccs1 (stereo not drawn) | 49* | 0 | -3 | 1
CC1CC(C)CN(C(=O)C2CCCN(c3nnc(N4CCCC4=O)s3)C2)C1 (stereo not drawn) | 0 | 0 | 5 | 1
CC(=O)Nc1cccc(-c2cnc3c(NCc4ccco4)nccn23)c1 | 47* | 2.3* | 12 | 2
CCOC(=O)c1c(NC(=O)c2ccc(S(=O)(=O)N3CC(C)CC(C)C3)cc2)sc2c1CCCC2 (stereo not drawn) | -7 | 0 | -5 | -1
O=C(CSc1nc2ccccc2n1S(=O)(=O)c1ccccc1)NCCc1ccccc1 | -9 | 0 | -8 | 1
CC(=O)Nc1ccc2oc(-c3cccc(C)c3)nc2c1 | 62* | 0 | -11 | -8
O=C(NCCc1ccccc1)C1CC(=O)N(Cc2ccc(Cl)cc2)C(=Nc2ccc(F)cc2)S1 (stereo not drawn) | 2 | 0 | -6 | 1
SMILES | TEAD-YAP inh | FBW7 activator | MITF primary | GPR151 activ
CCOc1ccc(Nc2nc(N)c(C(=O)c3cccc(OC)c3)s2)cc1 | 61* | 0 | 3 | -1
CC(C)n1cnc2c(NCc3nc4ccccc4[nH]3)nc(Nc3ncccn3)nc21 | 66* | 0 | -14 | -1
COc1ccc(CN2CCN(C3CCN(Cc4ccccc4)CC3)CC2)c(OC)c1 | 7 | 1 | 38 | 0
O=C(NCCc1nc(-c2ccccc2)cs1)c1cccc(C(=O)NCCc2nc(-c3ccccc3)cs2)c1 | 48* | 0 | -3 | 1
Cc1nn2c(NCCCO)c3c(nc2c1-c1ccccc1)CCC3 | 0 | 0 | 12 | 1
CC(C)C(=O)Nc1nnc(-c2cccs2)s1 | -48 | 0 | 14 | 2
CCCS(=O)(=O)c1c(S(=O)(=O)CCC)c2ccccn2c1C(=O)c1ccc(C)cc1C | -7 | 0 | 7 | 2
C=CCOC(=O)C1C(c2cccc(F)c2)c2c([nH][nH]c2=O)CC1(C)O (stereo not drawn) | 0 | 0 | 5 | -1
Cc1ccc(C(=O)Nc2ccc(S(=O)(=O)NCc3ccccc3)cc2)cc1 | 32* | 0 | -15 | -1
O=C1C2C3C=CC(C3)C2C(=O)N1c1ccc(Br)c(Cl)c1 (stereo not drawn) | -4 | 0 | -14 | 1
O=C(CSc1nnc2ncccn12)Nc1cccc(Cl)c1 | 10 | 1 | 13 | 1
